Results on one compound are retold here after ChEMBL document CHEMBL1961873, “Compounds: GSK PKIS; Assays: Nanosyn kinase panel” (2012).

The structures appear in SMILES notation.

In assay [1] the target is Protein kinase C gamma type (Homo sapiens) (UniProt P05129). Conditions: at 1 µM.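 Further: each value is an averaged percent inhibition of the enzyme.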
Assay [2] deals with T1, Protein kinase C iota type (Homo sapiens) (UniProt P41743).
T1 sequence (whole entry): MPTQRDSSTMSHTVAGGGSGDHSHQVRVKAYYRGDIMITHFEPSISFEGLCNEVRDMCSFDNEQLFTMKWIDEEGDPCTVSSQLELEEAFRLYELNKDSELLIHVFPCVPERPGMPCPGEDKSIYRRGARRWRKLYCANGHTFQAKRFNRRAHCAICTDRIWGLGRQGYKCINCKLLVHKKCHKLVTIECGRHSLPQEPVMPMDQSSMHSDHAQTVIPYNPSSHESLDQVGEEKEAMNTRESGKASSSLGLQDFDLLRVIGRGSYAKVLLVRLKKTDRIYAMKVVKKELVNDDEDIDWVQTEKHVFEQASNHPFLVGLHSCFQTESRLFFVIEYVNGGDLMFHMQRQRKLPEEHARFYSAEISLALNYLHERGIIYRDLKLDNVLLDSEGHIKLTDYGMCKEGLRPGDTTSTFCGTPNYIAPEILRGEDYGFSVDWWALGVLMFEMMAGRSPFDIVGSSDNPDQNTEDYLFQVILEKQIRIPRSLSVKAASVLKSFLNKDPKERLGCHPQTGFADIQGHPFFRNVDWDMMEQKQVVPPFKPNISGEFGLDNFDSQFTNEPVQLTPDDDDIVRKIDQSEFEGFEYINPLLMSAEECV
Conditions: at 0.1 µM.

The target of assay [3] is T1, Protein kinase C iota type (Homo sapiens). The note with it: at 1 µM.
The target in assay [4] is Protein kinase C theta type (Homo sapiens) (UniProt Q04759). Conditions: at 0.1 µM.
For assay [5] the target is unchanged. The note with it: at 1 µM.
The target in assay [6] is Protein kinase C beta type (Homo sapiens) (UniProt P05771). Conditions: at 0.1 µM.
For assay [7] the target is unchanged. Conditions: at 1 µM.
Assay [8] concerns the target T2, Serine/threonine-protein kinase D1 (Homo sapiens) (UniProt Q15139).
T2 sequence (whole entry): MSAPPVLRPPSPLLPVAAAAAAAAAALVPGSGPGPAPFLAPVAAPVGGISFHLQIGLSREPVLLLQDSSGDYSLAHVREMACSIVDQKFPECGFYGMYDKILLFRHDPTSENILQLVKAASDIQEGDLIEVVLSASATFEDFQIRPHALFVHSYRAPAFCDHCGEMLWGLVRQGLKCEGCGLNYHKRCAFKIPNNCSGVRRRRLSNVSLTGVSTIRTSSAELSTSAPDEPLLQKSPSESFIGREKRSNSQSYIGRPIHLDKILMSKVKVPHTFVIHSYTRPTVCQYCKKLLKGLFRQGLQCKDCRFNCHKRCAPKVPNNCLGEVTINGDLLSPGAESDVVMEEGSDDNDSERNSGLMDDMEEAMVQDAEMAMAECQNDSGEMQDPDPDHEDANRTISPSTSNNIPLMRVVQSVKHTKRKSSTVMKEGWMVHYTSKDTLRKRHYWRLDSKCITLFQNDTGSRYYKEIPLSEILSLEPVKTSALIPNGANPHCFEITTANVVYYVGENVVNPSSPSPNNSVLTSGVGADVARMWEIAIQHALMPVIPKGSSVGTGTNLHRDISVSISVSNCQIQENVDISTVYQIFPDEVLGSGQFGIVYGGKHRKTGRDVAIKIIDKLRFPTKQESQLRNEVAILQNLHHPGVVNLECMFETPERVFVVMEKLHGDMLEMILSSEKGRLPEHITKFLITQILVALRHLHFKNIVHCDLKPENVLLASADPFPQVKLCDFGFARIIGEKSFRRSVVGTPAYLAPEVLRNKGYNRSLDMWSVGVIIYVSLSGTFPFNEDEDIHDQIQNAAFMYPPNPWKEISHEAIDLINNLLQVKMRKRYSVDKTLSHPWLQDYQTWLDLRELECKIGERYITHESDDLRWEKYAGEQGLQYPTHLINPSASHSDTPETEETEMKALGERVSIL
Conditions: at 0.1 µM.

Assay [9] addresses T2, Serine/threonine-protein kinase D1 (Homo sapiens). Conditions: at 1 µM.
The target in assay [10] is T3, Serine/threonine-protein kinase D2 (Homo sapiens) (UniProt Q9BZL6).
T3 sequence (whole entry): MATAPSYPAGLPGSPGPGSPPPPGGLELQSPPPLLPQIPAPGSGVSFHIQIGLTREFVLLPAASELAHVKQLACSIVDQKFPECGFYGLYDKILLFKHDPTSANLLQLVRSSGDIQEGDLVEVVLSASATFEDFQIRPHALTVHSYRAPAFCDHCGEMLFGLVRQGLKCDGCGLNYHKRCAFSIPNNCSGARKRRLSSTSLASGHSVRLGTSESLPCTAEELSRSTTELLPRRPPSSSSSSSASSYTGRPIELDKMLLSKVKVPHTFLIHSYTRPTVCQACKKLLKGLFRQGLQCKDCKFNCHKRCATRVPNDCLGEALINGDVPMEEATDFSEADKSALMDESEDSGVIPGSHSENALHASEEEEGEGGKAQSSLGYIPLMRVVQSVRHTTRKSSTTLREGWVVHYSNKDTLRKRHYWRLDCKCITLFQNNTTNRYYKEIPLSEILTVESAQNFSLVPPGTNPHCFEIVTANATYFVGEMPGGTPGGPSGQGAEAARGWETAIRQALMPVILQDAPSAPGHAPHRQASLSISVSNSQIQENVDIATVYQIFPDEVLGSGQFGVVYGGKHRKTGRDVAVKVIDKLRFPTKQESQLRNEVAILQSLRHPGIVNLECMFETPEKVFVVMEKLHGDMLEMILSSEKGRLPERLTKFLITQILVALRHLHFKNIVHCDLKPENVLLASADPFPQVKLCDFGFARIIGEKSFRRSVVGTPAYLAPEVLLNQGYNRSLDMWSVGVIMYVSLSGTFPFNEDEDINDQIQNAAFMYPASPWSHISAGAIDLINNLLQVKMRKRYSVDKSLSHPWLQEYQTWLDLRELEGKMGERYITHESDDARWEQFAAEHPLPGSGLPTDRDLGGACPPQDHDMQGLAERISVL
The note with it: at 0.1 µM.

For assay [11], the target named is T3, Serine/threonine-protein kinase D2 (Homo sapiens). Conditions: at 1 µM.
Assay [12] has as its target T4, Serine/threonine-protein kinase D3 (Homo sapiens) (UniProt O94806).
T4 sequence (whole entry): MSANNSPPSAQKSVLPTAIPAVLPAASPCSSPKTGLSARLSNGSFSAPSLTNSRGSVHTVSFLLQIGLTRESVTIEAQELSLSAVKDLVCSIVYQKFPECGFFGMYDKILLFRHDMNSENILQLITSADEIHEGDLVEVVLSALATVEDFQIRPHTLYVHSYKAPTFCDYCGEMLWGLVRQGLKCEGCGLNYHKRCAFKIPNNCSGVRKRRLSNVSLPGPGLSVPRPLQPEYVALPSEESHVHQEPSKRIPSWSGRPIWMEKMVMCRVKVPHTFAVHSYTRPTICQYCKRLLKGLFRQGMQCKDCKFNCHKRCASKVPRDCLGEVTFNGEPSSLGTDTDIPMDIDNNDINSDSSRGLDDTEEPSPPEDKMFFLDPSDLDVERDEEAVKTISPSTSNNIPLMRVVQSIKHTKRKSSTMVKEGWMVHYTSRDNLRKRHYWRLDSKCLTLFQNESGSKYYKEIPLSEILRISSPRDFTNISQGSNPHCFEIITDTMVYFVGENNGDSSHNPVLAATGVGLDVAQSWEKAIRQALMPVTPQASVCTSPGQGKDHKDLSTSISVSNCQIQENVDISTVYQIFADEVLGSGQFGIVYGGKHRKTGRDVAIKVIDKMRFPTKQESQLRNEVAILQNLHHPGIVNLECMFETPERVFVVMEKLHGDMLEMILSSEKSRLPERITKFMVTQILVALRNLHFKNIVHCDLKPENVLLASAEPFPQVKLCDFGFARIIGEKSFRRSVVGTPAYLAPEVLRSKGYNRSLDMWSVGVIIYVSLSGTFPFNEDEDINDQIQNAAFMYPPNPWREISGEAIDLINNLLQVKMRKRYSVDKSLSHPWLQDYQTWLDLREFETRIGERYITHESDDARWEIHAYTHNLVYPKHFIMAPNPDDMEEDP
Conditions: at 0.1 µM.

Assay [13] addresses T4, Serine/threonine-protein kinase D3 (Homo sapiens). Conditions: at 1 µM.
In assay [14] the target is T5, cGMP-dependent protein kinase 1 (Homo sapiens) (UniProt Q13976).
T5 sequence (whole entry): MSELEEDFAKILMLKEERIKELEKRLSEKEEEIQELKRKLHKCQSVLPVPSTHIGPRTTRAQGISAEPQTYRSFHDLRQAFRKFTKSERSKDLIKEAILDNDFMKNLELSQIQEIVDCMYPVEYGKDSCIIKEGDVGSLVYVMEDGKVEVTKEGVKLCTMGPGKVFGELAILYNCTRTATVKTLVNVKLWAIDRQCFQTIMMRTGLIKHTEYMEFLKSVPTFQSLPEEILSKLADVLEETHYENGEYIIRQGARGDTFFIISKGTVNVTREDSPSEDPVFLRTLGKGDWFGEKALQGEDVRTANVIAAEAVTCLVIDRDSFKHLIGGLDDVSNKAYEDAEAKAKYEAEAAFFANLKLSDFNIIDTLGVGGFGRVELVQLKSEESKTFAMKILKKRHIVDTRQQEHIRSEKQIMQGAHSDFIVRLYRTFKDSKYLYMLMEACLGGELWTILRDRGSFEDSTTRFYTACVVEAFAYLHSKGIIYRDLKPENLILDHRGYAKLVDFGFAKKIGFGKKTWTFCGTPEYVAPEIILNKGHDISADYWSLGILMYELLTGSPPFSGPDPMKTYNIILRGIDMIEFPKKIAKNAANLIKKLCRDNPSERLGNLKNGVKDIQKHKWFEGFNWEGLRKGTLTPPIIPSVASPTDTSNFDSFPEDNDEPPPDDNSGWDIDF
The note with it: at 0.1 µM.

Assay [15] deals with T5, cGMP-dependent protein kinase 1 (Homo sapiens). The note with it: at 1 µM.
The target of assay [16] is T6, cGMP-dependent protein kinase 2 (Homo sapiens) (UniProt Q13237).
T6 sequence (whole entry): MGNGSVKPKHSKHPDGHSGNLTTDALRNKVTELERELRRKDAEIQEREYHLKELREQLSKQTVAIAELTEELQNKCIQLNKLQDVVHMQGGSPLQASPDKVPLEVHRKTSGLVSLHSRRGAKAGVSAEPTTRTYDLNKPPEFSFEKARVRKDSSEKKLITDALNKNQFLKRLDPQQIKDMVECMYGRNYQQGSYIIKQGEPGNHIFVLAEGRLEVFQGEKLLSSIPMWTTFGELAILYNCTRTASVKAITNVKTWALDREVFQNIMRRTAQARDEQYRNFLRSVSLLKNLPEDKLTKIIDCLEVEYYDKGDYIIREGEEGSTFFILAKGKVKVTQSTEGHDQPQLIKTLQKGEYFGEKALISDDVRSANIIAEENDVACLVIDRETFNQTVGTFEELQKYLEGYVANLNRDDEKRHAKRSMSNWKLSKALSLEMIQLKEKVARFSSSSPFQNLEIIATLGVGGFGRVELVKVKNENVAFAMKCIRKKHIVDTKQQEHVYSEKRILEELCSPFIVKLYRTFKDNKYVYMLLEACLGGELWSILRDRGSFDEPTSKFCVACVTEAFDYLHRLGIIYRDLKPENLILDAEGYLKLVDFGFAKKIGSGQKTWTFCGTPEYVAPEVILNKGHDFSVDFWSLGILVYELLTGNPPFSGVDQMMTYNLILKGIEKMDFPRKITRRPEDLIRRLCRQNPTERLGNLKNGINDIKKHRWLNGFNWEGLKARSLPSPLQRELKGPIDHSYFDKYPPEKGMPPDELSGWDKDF
The note with it: at 0.1 µM.

Assay [17] has as its target T6, cGMP-dependent protein kinase 2 (Homo sapiens). Conditions: at 1 µM.
In assay [18] the target is T7, cAMP-dependent protein kinase catalytic subunit PRKX (Homo sapiens) (UniProt P51817).
T7 sequence (whole entry): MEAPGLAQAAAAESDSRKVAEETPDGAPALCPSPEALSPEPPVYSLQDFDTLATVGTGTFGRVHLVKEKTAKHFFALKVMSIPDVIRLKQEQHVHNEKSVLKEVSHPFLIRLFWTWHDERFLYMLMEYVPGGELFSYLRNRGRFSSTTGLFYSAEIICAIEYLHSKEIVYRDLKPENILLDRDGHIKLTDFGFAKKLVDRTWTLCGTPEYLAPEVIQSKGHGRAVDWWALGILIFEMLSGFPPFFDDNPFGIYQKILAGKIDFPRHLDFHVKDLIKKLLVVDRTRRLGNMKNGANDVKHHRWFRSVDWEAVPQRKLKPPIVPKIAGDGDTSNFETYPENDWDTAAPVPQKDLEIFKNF
Conditions: at 0.1 µM.

The target in assay [19] is T7, cAMP-dependent protein kinase catalytic subunit PRKX (Homo sapiens). The note with it: at 1 µM.
Assay [20] deals with Rho-associated protein kinase 1 (Homo sapiens) (UniProt Q13464). The note with it: at 0.1 µM.
Rho-associated protein kinase 1 (Homo sapiens), sequence (Q13464 2-1354 limits assumed): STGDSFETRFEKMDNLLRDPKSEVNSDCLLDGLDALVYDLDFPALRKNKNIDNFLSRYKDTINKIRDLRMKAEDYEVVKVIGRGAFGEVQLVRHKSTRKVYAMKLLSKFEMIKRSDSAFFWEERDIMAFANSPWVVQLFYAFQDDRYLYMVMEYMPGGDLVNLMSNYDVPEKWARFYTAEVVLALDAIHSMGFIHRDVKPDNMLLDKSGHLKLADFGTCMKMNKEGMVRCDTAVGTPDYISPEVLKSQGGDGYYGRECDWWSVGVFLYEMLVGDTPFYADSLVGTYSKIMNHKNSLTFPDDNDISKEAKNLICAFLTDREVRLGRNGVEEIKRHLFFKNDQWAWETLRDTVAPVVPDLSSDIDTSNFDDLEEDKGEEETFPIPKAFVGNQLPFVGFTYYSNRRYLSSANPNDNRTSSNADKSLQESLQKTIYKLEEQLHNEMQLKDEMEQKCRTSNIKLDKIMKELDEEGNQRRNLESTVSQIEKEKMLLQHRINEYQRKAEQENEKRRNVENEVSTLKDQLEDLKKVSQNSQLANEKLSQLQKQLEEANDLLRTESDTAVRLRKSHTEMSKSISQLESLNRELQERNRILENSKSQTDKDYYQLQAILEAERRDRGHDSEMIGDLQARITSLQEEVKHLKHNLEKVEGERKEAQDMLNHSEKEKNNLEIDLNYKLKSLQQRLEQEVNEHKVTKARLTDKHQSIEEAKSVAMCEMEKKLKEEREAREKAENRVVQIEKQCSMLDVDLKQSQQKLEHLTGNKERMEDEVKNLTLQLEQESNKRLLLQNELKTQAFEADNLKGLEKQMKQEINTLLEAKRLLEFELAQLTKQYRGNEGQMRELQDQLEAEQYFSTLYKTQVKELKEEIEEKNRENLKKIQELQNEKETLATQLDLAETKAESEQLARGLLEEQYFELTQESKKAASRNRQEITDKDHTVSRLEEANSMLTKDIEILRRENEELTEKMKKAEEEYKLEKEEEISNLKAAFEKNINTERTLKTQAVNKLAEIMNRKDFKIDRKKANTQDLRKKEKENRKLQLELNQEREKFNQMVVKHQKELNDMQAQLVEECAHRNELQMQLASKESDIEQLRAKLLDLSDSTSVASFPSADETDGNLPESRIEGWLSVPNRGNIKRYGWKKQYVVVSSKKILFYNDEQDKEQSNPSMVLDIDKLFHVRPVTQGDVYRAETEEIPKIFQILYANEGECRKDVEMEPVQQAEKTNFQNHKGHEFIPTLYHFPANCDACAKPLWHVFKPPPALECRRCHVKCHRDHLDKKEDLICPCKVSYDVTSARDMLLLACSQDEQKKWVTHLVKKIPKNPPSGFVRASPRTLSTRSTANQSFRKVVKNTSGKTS

Protein kinase C beta type (Homo sapiens), sequence (P05771 2-671 limits assumed): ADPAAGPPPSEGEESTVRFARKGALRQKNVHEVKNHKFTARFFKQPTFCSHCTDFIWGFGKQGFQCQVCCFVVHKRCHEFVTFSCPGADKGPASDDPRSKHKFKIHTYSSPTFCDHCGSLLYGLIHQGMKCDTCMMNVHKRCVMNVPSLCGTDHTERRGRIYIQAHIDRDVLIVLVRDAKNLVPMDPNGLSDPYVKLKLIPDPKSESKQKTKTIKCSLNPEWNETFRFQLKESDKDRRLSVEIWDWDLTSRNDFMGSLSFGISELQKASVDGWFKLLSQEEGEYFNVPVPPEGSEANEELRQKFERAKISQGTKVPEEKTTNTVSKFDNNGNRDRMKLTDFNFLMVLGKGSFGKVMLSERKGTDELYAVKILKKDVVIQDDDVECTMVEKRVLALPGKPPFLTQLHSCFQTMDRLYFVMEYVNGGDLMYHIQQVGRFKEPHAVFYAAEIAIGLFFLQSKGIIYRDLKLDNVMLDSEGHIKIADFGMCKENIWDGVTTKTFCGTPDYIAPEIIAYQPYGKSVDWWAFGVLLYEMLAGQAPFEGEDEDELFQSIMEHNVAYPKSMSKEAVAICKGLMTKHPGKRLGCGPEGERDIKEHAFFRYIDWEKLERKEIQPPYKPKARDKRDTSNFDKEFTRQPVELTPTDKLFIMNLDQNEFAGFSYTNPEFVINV
Protein kinase C theta type (Homo sapiens), sequence (Q04759 whole entry, looked up): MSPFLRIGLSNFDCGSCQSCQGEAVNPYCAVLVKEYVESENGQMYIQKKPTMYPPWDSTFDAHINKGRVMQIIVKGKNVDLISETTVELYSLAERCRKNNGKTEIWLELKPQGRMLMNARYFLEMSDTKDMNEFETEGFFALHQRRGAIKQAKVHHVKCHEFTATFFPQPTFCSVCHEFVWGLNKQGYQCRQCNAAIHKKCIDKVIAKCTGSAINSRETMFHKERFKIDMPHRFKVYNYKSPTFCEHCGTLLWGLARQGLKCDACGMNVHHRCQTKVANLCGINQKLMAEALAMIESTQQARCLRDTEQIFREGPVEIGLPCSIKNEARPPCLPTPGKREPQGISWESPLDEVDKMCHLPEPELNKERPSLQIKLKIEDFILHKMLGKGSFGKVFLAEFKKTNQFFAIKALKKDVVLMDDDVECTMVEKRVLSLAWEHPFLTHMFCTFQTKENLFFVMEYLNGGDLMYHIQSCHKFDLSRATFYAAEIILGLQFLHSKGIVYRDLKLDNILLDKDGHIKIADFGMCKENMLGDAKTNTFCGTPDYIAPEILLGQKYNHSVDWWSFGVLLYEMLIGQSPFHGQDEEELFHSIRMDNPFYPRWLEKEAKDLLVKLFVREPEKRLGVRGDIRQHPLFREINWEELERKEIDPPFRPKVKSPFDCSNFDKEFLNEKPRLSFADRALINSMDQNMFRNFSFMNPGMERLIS

Consider `O=C(NCC1CC1)c1ccc(-c2cccc(C(=O)NC3CC3)c2)cc1`, for which the inhibition in assay [1] is -1.2%; in assay [2], 2.21%; in [3], 3.55%; in assay [4], 1.24%; in [5], -0.68%; in assay [6], 0.69%. Also, the inhibition is -1.18% in assay [7]; 1.97% in assay [8]; 2.45% in assay [9]; 2.36% in [10]; 2.14% in assay [11]; 2.87% in assay [12]. Further, the inhibition in assay [13] is 1.81%; in assay [14] it was 3.32%; in [15] it was 1.97%; in [16] it was 1.23%; in assay [17] it was 0.42%; in assay [18], 0.49%. Also, the inhibition in [19] was -0.06%; in [20] it was 1.17%.

The inhibition is the drop in the measured response relative to a control, in per cent.
